{
  "source": "ChEMBL document CHEMBL3433997",
  "about": "“St. Jude Leishmania screening dataset” (2016)",
  "type_in_all_cases": "functional",
  "key": {"[1]": {"molecular_target": "Solute carrier family 2, facilitated glucose transporter member 1 (Homo sapiens) (UniProt P11166)", "sequence (P11166 whole entry)": "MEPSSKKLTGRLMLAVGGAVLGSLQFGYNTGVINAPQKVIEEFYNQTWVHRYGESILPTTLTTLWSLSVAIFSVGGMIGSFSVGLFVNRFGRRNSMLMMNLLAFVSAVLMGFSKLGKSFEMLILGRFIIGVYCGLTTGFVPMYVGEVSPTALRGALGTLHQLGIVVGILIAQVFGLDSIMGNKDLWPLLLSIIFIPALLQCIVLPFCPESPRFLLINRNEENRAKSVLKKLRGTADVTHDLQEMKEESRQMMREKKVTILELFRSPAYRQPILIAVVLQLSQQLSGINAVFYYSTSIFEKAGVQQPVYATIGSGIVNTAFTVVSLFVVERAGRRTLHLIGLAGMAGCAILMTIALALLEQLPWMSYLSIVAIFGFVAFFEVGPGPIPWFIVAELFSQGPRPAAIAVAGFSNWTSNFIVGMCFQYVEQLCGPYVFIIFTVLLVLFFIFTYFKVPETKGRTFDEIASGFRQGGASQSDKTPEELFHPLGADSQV", "test": "ST_JUDE_LEISH: Cytotoxicity at 2uM final concentration against transgenic Leishmania Mexicana promastigotes LmGLUT1 that are glucose transport deficient and complemented with the human glucose transporter GLUT1. Activity is measured by DNA content using SYBR green in vitro"}, "[2]": {"molecular_target": "Hexose transporter 1 (Plasmodium falciparum) (UniProt O97467)", "test": "ST_JUDE_LEISH: Cytotoxicity at 2uM final concentration against transgenic Leishmania Mexicana promastigotes LmPfHT that are glucose transport deficient and complemented with the Plasmodium falciparum hexose transporter. Activity is measured by DNA content using SYBR green in vitro"}, "[3]": {"molecular_target": "Glucose transporter (Leishmania mexicana) (UniProt O61059)", "test": "ST_JUDE_LEISH: Cytotoxicity at 2uM final concentration against transgenic Leishmania Mexicana promastigotes LmGT2 that are glucose transport deficient and complemented with the L. Mexicana glucose transporter 2. Activity is measured by DNA content using SYBR green in vitro"}},
  "data": [
    {"smiles": "COc1ccc(NCCCNc2ccnc3ccccc23)cc1", "values": [
      {"measurement": "inhibition", "setting": "[1]", "result": 5.01, "unit": "%"},
      {"measurement": "inhibition", "setting": "[2]", "result": 4.48, "unit": "%"},
      {"measurement": "inhibition", "setting": "[3]", "result": 1.73, "unit": "%"}
    ]},
    {"smiles": "COCCNCc1cccc(-c2cccc(CNC3CCN(Cc4ccccc4)CC3)c2)c1", "values": [
      {"measurement": "inhibition", "setting": "[1]", "result": 2.73, "unit": "%"},
      {"measurement": "inhibition", "setting": "[2]", "result": 2.84, "unit": "%"},
      {"measurement": "inhibition", "setting": "[3]", "result": 2.88, "unit": "%"}
    ]},
    {"smiles": "CC(C)CCNC(=O)C1Cc2c([nH]c3ccc(Br)cc23)C2(CCN(Cc3ccccc3)CC2)N1", "note": "(stereo not given)", "values": [
      {"measurement": "inhibition", "setting": "[1]", "result": 104, "unit": "%"},
      {"measurement": "inhibition", "setting": "[2]", "result": 103, "unit": "%"},
      {"measurement": "inhibition", "setting": "[3]", "result": 94.2, "unit": "%"}
    ]},
    {"smiles": "CC(=O)Nc1ccc(S(=O)(=O)Nc2c(C)cc(Cc3cnc(N)nc3N)cc2C)cc1", "values": [
      {"measurement": "inhibition", "setting": "[1]", "result": -0.22, "unit": "%"},
      {"measurement": "inhibition", "setting": "[2]", "result": 0.02, "unit": "%"},
      {"measurement": "inhibition", "setting": "[3]", "result": -0.69, "unit": "%"}
    ]},
    {"smiles": "O=C(/C=C/c1ccc(Cl)c(Cl)c1)NCCCCCN1CCC(c2c[nH]c3c(-c4ccccc4)cccc23)CC1", "values": [
      {"measurement": "inhibition", "setting": "[1]", "result": 0.48, "unit": "%"},
      {"measurement": "inhibition", "setting": "[2]", "result": 4.3, "unit": "%"},
      {"measurement": "inhibition", "setting": "[3]", "result": 3.07, "unit": "%"}
    ]},
    {"smiles": "COc1ccc2ncc(F)c(CCN3CCC(NCc4cc5c(cn4)OCCS5)CC3)c2c1", "values": [
      {"measurement": "inhibition", "setting": "[1]", "result": 57.8, "unit": "%"},
      {"measurement": "inhibition", "setting": "[2]", "result": 66.5, "unit": "%"},
      {"measurement": "inhibition", "setting": "[3]", "result": 80.3, "unit": "%"}
    ]},
    {"smiles": "Cc1ccc(-n2c(C)cc(C(=O)CN3C(=O)NC(Cc4ccccc4)C3=O)c2C)cc1", "note": "(stereo not given)", "values": [
      {"measurement": "inhibition", "setting": "[1]", "result": 0.81, "unit": "%"},
      {"measurement": "inhibition", "setting": "[2]", "result": -1.87, "unit": "%"},
      {"measurement": "inhibition", "setting": "[3]", "result": 0.55, "unit": "%"}
    ]},
    {"smiles": "CC(C)(C)c1cc(C(=O)N2CCN(c3cnccn3)CC2)n(Cc2ccccc2)n1", "values": [
      {"measurement": "inhibition", "setting": "[1]", "result": 4.57, "unit": "%"},
      {"measurement": "inhibition", "setting": "[2]", "result": 4.68, "unit": "%"},
      {"measurement": "inhibition", "setting": "[3]", "result": 4.9, "unit": "%"}
    ]},
    {"smiles": "Cc1cc(C2CCN(CCCCNC(=O)c3ccc(NC(=O)c4ccc(Cl)cc4)cc3)CC2)c(C)cc1OCc1ccncc1", "values": [
      {"measurement": "inhibition", "setting": "[1]", "result": 8.72, "unit": "%"},
      {"measurement": "inhibition", "setting": "[2]", "result": 7.09, "unit": "%"},
      {"measurement": "inhibition", "setting": "[3]", "result": 7.42, "unit": "%"}
    ]},
    {"smiles": "CN(CCCNC(=S)NC12CC3CC(CC(C3)C1)C2)CCCNc1ccnc2cc(Cl)ccc12", "values": [
      {"measurement": "inhibition", "setting": "[1]", "result": -1.07, "unit": "%"},
      {"measurement": "inhibition", "setting": "[2]", "result": 0.09, "unit": "%"},
      {"measurement": "inhibition", "setting": "[3]", "result": 1.25, "unit": "%"}
    ]},
    {"smiles": "Cc1nnc2c(NC(=O)NC3CCCC3)cc3cc(-c4ccc(CN5CCN(C)CC5)cc4)ccc3n12", "values": [
      {"measurement": "inhibition", "setting": "[1]", "result": 7.2, "unit": "%"},
      {"measurement": "inhibition", "setting": "[2]", "result": 4.95, "unit": "%"},
      {"measurement": "inhibition", "setting": "[3]", "result": 4.79, "unit": "%"}
    ]},
    {"smiles": "COc1ccc2nccc([C@@H](O)CN3CCC(NCc4cc5cc(Cl)ccc5[nH]4)CC3)c2c1", "values": [
      {"measurement": "inhibition", "setting": "[1]", "result": 12.5, "unit": "%"},
      {"measurement": "inhibition", "setting": "[2]", "result": 28.1, "unit": "%"},
      {"measurement": "inhibition", "setting": "[3]", "result": 2.75, "unit": "%"}
    ]},
    {"smiles": "Nc1ncnc2cc(-c3cccc(NC(=O)Nc4ccccc4)c3)sc12", "values": [
      {"measurement": "inhibition", "setting": "[1]", "result": 3.48, "unit": "%"},
      {"measurement": "inhibition", "setting": "[2]", "result": 2.18, "unit": "%"},
      {"measurement": "inhibition", "setting": "[3]", "result": -1.3, "unit": "%"}
    ]},
    {"smiles": "CCCc1cc(N2CCC(N(CC)CC)C2)nc(Nc2ccc(OC)cc2)n1", "note": "(stereo not given)", "values": [
      {"measurement": "inhibition", "setting": "[1]", "result": 3.16, "unit": "%"},
      {"measurement": "inhibition", "setting": "[2]", "result": 3.72, "unit": "%"},
      {"measurement": "inhibition", "setting": "[3]", "result": 1.91, "unit": "%"}
    ]},
    {"smiles": "CCNc1cc(C)nc(Nc2ccc(NC(=O)c3ccco3)cc2)n1", "values": [
      {"measurement": "inhibition", "setting": "[1]", "result": 4.54, "unit": "%"},
      {"measurement": "inhibition", "setting": "[2]", "result": 3.53, "unit": "%"},
      {"measurement": "inhibition", "setting": "[3]", "result": -0.01, "unit": "%"}
    ]},
    {"smiles": "COc1cccc(C2C(C(=O)Nc3ccccc3)=C(C)N=c3sc(=Cc4ccc(O)cc4)c(=O)n32)c1", "note": "(stereo not given)", "values": [
      {"measurement": "inhibition", "setting": "[1]", "result": 19.2, "unit": "%"},
      {"measurement": "inhibition", "setting": "[2]", "result": 27.8, "unit": "%"},
      {"measurement": "inhibition", "setting": "[3]", "result": 16.8, "unit": "%"}
    ]},
    {"smiles": "O=S(=O)(NCCN1CCCC1)c1ccc(-c2ccc(CNCc3ccccc3)cc2)cc1", "values": [
      {"measurement": "inhibition", "setting": "[1]", "result": 2.85, "unit": "%"},
      {"measurement": "inhibition", "setting": "[2]", "result": 1.2, "unit": "%"},
      {"measurement": "inhibition", "setting": "[3]", "result": -0.93, "unit": "%"}
    ]},
    {"smiles": "Cc1cccc(C(=O)N2CCN(Cc3cccc(NC(=O)c4cccs4)c3)CC2)c1", "values": [
      {"measurement": "inhibition", "setting": "[1]", "result": 7.96, "unit": "%"},
      {"measurement": "inhibition", "setting": "[2]", "result": 9.38, "unit": "%"},
      {"measurement": "inhibition", "setting": "[3]", "result": 7.07, "unit": "%"}
    ]},
    {"smiles": "O=C(NC1CCN(Cc2ccccc2)CC1)c1cccc(Nc2nc(-c3ccccc3)cs2)c1", "values": [
      {"measurement": "inhibition", "setting": "[1]", "result": 9.1, "unit": "%"},
      {"measurement": "inhibition", "setting": "[2]", "result": 8.88, "unit": "%"},
      {"measurement": "inhibition", "setting": "[3]", "result": 2.09, "unit": "%"}
    ]},
    {"smiles": "CC1CN(Cc2cccc(C#N)c2)CCN1c1ccc(NC(=O)c2cccs2)cc1", "note": "(stereo not given)", "values": [
      {"measurement": "inhibition", "setting": "[1]", "result": 6.93, "unit": "%"},
      {"measurement": "inhibition", "setting": "[2]", "result": 7.96, "unit": "%"},
      {"measurement": "inhibition", "setting": "[3]", "result": 4.53, "unit": "%"}
    ]},
    {"smiles": "OCC1CCN(Cc2ccc(-c3cccc(-c4nc5cc(C(F)(F)F)ccc5[nH]4)c3)cc2)CC1", "values": [
      {"measurement": "inhibition", "setting": "[1]", "result": -1, "unit": "%"},
      {"measurement": "inhibition", "setting": "[2]", "result": 1.12, "unit": "%"},
      {"measurement": "inhibition", "setting": "[3]", "result": 7.35, "unit": "%"}
    ]},
    {"smiles": "COc1ccc(CNc2nc(NCc3ccccc3)c3cc(OC)c(OC)cc3n2)cc1OC", "values": [
      {"measurement": "inhibition", "setting": "[1]", "result": 4.35, "unit": "%"},
      {"measurement": "inhibition", "setting": "[2]", "result": 5.92, "unit": "%"},
      {"measurement": "inhibition", "setting": "[3]", "result": 0.89, "unit": "%"}
    ]},
    {"smiles": "O=C(NCc1cccc(F)c1)Nc1ccc(-c2cccc(-c3nc4cc(F)ccc4[nH]3)c2)cc1", "values": [
      {"measurement": "inhibition", "setting": "[1]", "result": 1.98, "unit": "%"},
      {"measurement": "inhibition", "setting": "[2]", "result": 1.08, "unit": "%"},
      {"measurement": "inhibition", "setting": "[3]", "result": 6.08, "unit": "%"}
    ]},
    {"smiles": "O=C(NC1CCN(c2ccc(F)cc2[N+](=O)[O-])CC1)c1cccs1", "values": [
      {"measurement": "inhibition", "setting": "[1]", "result": 4.31, "unit": "%"},
      {"measurement": "inhibition", "setting": "[2]", "result": 3.82, "unit": "%"},
      {"measurement": "inhibition", "setting": "[3]", "result": 2.71, "unit": "%"}
    ]},
    {"smiles": "CCOc1ccccc1CON1C(N)=NC(N)=NC1(C)C", "values": [
      {"measurement": "inhibition", "setting": "[1]", "result": 4.48, "unit": "%"},
      {"measurement": "inhibition", "setting": "[2]", "result": 3.69, "unit": "%"},
      {"measurement": "inhibition", "setting": "[3]", "result": 7.54, "unit": "%"}
    ]}
  ]
}
